Test results published in PubChem BioAssay AID1159580 (chemical genetic matrix, 2015).
Screen size: about 5,500 compounds; about 2,000 (36%) were called active. Not shown: some 18% with an inconclusive outcome. Rule as the data show it: active = normalized growth mostly below about 0.91 (no sharp cut-off); inconclusive = no clear call, values can overlap the other calls; inactive = mostly above about 0.92. This is one part of the list.

Assay: chemical genetic growth profiling, strain panel (AID 1159580);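 also: tested at 20 µM; growth read once vehicle control cultures reached saturation at 30 °C; 1 = growth at the plate median or of vehicle wells; lower values mean less growth of the strain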
Conditions: S. cerevisiae deletion strains, growth OD

Measured: normalized growth

NC(N)=NCCSSCCN=C(N)N
inactive: locus YAL013W, strain DEP1, active compounds read low 0.949 | locus YAL040C, strain CLN3, active compounds read low 0.948 | locus YCL061C, strain MRC1 (second series), active compounds read low 0.979 | locus YDR150W, strain NUM1, active compounds read low 0.988 | locus YDR363W, strain ESC2, active compounds read low 0.941 | locus YER002W, strain NOP16, active compounds read low 0.992 | locus YGR078C, strain PAC10, active compounds read low 0.973 | locus YJR075W, strain HOC1, active compounds read low 0.967 | locus YMR263W, strain SAP30, active compounds read low 0.981 | locus YMR307W, strain GAS1, active compounds read low 0.977 | locus YNL175C, strain NOP13, active compounds read low 0.981 | locus YNL197C, strain WHI3, active compounds read low 0.972 | locus YNL224C, strain SQS1, active compounds read low 1.01 | locus YOR083W, strain WHI5 (second series), active compounds read low 0.963 | locus YPL055C, strain LGE1, active compounds read low 0.983
